Source: PubChem
Rows were chosen to be rich in hits. Some 2.2% of all compounds tested hit in one or more screens of this group.
EBV LMP1 NFkB: EBV LMP1-driven NF-kappaB luciferase reporter inhibitors, primary screen, cell-based, luminescence, single point | LMP1-induced NF-kappaB luciferase reporter cells | inhibition, % at 12.5 µM | 350,000 compounds, 0.69% hits | AID 504558, 2011; in the data active = inhibition above about 41%
LGR2 inh: inhibitors of bursicon-induced LGR2 CRE-luciferase signal, primary screen, cell-based, HEK293, CRE-luciferase reporter, bursicon stimulation; Drosophila bursicon receptor LGR2 (rickets); bursicon-stimulated, 4 h; inhibition, % at 9.99 µM; 380,000 compounds, 0.35% hits; AID 720647, 2013;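 active = drop in luminescence signal, shown as inhibition above about 50% in the replicate tests, limit read from the data, passing the limit was not always enough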;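 also: agonist challenge used bursicon conditioned medium at about half maximal strength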
EWS-Fli inh: EWS/Fli-driven NR0B1 reporter inhibitors, primary screen, A673 cells, NR0B1 luciferase, luminescence, MLPCN library | viability-normalised | inhibition, % at 12.6 µM | 350,000 compounds, 0.67% hits;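 active = mean inhibition of at least 50% after viability correction, with every replicate also passing that limit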;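 also: firefly luciferase signal divided by Alamar Blue viability fluorescence both relative to DMSO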
MITF TRPM1 inh: inhibitors of MITF-dependent TRPM1 promoter reporter, primary screen, cell-based, SK-MEL-5, single point, luciferase | inhibition, % at 12.5 µM | 330,000 compounds, 0.83% hits | SK-MEL-5 TRPM1 promoter luciferase, 24 h | AID 488899, 2010;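 active = mean inhibition across replicates of 60% or more, whatever share of single replicates reaches that level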
PAX8 reporter: inhibitors of PAX8-driven TPO luciferase reporter, primary screen, RMG-I cells, single concentration | SteadyGlo, 24 h | inhibition, % at 12.6 µM | 360,000 compounds, 1.2% hits | AID 652154, 2013;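 active = mean replicate inhibition at least 60% with every replicate also reaching 60%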;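 also: luciferase light reporting Pax8 driven TPO promoter activity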
Shn3 3UTR inh: reduction of Shn3 3'UTR firefly luciferase signal, primary screen, Schnurri-3 inhibitor project, cell-based, Clone20 osteoblasts, set 2. Clone20 osteoblast Shn3 3'UTR firefly luciferase, 24 h. inhibition, % at 12.5 µM. 360,000 compounds, 0.52% hits. AID 588674, 2011;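 active = mean inhibition of at least 75% with every replicate also reaching 75%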
Of the large screens only hits and unclear results are named; the others gave an inactive call.

CCOC(=O)c1nc(NCc2ccccc2C)c2ccccc2n1	none
COCCN1Cc2cccc(C(=O)N3CCN(c4cc(C)ccc4C)CC3)c2C1=O	EBV LMP1 NFkB 78
N#C/C(C(=O)N1CCCC1)=C1/N=C(N)c2ccccc21	PAX8 reporter 107.9
O=C(N[C@H]1C=C[C@H](CC(=O)N2CCN(c3ccccc3)CC2)O[C@@H]1CO)c1ccncc1	none (no result: EBV LMP1 NFkB, MITF TRPM1 inh, Shn3 3UTR inh)
COc1cc(C2C(C#N)=C(N)Oc3cc(O)ccc32)cc(OC)c1OC (configuration not stated)	none (no result: LGR2 inh, EWS-Fli inh, PAX8 reporter)
C[C@H](CO)N1C[C@H](C)[C@@H](CN(C)Cc2ccc(Cl)c(Cl)c2)OCCCC[C@H](C)Oc2ccc(NC(=O)Nc3ccc(C(F)(F)F)cc3)cc2C1=O	PAX8 reporter 84.0 (no result: EBV LMP1 NFkB, MITF TRPM1 inh, Shn3 3UTR inh)
Cc1nc2sc(-c3ccccc3)cc2c(=O)n1-n1cccc1	none (no result: LGR2 inh, EWS-Fli inh, PAX8 reporter)
C[C@H](CO)N1C[C@H](C)[C@H](CN(C)Cc2ccc(C(F)(F)F)cc2)OCCCC[C@H](C)Oc2ccc(NS(=O)(=O)c3cccs3)cc2C1=O	none (no result: EBV LMP1 NFkB, MITF TRPM1 inh, PAX8 reporter, Shn3 3UTR inh)
Cc1noc(C)c1S(=O)(=O)N(C)C[C@H]1Oc2c(NS(=O)(=O)c3ccc(F)cc3)cccc2C(=O)N([C@@H](C)CO)C[C@H]1C	none (no result: EBV LMP1 NFkB, MITF TRPM1 inh, PAX8 reporter, Shn3 3UTR inh)
Oc1c(C(c2ccccn2)N2CCC(Cc3ccccc3)CC2)cc(Cl)c2cccnc12 (configuration not stated)	PAX8 reporter 83 (no result: EBV LMP1 NFkB, LGR2 inh, MITF TRPM1 inh, Shn3 3UTR inh)
C[C@H]1CCCCO[C@H](CN(C)Cc2ccc(Cl)c(Cl)c2)[C@@H](C)CN([C@@H](C)CO)C(=O)c2cc(NC(=O)Nc3ccc(C(F)(F)F)cc3)ccc2O1	PAX8 reporter 78.3 (no result: EBV LMP1 NFkB, MITF TRPM1 inh, Shn3 3UTR inh)
OC(CNCCC1C=Nc2ccccc21)Cn1c2ccc(Cl)cc2c2cc(Cl)ccc21 (configuration not stated)	MITF TRPM1 inh 91, Shn3 3UTR inh 93 (no result: EWS-Fli inh)
C/C(=N\NC(=S)NC1CCCCC1)c1ccc(Cl)c(Cl)c1	none
C=C(C)[C@@H]1CC[C@]2(C(=O)O)CC[C@]3(C)C(CCC4[C@@]5(C)CC[C@H](O)C(C)(C)C5CC[C@]43C)C12 (some centres not stated)	none (no result: LGR2 inh, MITF TRPM1 inh, PAX8 reporter)
O=C(c1ccccc1F)N1CC(=O)N2[C@@H](CO)[C@@H](c3ccc(C#Cc4ccc(F)cc4)cc3)[C@@H]2C1	PAX8 reporter 108 (no result: EBV LMP1 NFkB, MITF TRPM1 inh, Shn3 3UTR inh)
COc1ccc(C(=O)NC(=O)Nc2cc(C)ccn2)cc1	EBV LMP1 NFkB 68, LGR2 inh 74, EWS-Fli inh 73, MITF TRPM1 inh 70 (no result: PAX8 reporter)
COc1ccc(/C=C/C(=O)c2cc(F)ccc2OC(=O)c2ccccc2)cc1OC	MITF TRPM1 inh inconclusive, PAX8 reporter 76.7 (no result: LGR2 inh, EWS-Fli inh)
Cc1ccnc(NC(=O)c2ccc(OCC3CCCO3)cc2)c1 (configuration not stated)	EBV LMP1 NFkB 45, EWS-Fli inh 70
O=C(O)[C@H]1[C@H](CO)[C@H]2Cn3c(ccc(C4=CCCCC4)c3=O)[C@H]2N1C(=O)Cc1cccnc1	none (no result: EBV LMP1 NFkB, MITF TRPM1 inh, PAX8 reporter, Shn3 3UTR inh)
C/C=C/c1ccc([C@@H]2[C@@H](CO)N(C(=O)CC)[C@@H]2CNC(=O)CC2CC2)cc1	none (no result: EBV LMP1 NFkB, MITF TRPM1 inh, Shn3 3UTR inh)
C[C@H](NC(=O)C[C@H]1C[C@@H]2c3cc(NC(=O)Nc4ccc(C(F)(F)F)cc4)ccc3O[C@@H]2[C@H](CO)O1)c1ccccc1	none (no result: EBV LMP1 NFkB, MITF TRPM1 inh, Shn3 3UTR inh)
O=C(Nc1cccc(F)c1)N1C[C@@H]2N[C@H](C1)C2c1ccc(-c2ccccc2F)cc1 (some centres not stated)	none (no result: EBV LMP1 NFkB, MITF TRPM1 inh, Shn3 3UTR inh)
CC(=O)Nc1ccc(NC(=O)CSc2nc(C)nc3sc(C)c(C)c23)cc1	none (no result: LGR2 inh)
COc1ccc(NC(=O)N(C)C[C@@H]2Oc3ncc(-c4cccnc4)cc3C(=O)N([C@@H](C)CO)C[C@@H]2C)cc1	none (no result: EBV LMP1 NFkB, MITF TRPM1 inh, Shn3 3UTR inh)
C[C@@H]1CCCCO[C@@H](CN(C)Cc2ccc(Cl)c(Cl)c2)[C@@H](C)CN([C@H](C)CO)C(=O)c2cc(NC(=O)Nc3ccc(C(F)(F)F)cc3)ccc2O1	none (no result: EBV LMP1 NFkB, MITF TRPM1 inh, Shn3 3UTR inh)
Cc1ccc2c(c1)Oc1ccc(NC(=O)CCl)cc1C(=O)N2	MITF TRPM1 inh 90.5 (no result: EWS-Fli inh)
COc1cc(C2C3=C(COC3=O)Oc3cc4c(cc32)OCO4)cc(OC)c1OC (configuration not stated)	PAX8 reporter 69
COCCN(Cc1cc2cc(C)cc(C)c2nc1Cl)C(=O)Nc1ccccc1	none (no result: PAX8 reporter)
C/C(=N/NC(=O)CNC(=O)c1ccccn1)c1ccccc1	none
CC(C)NC(=O)Nc1ccc2c(c1)CC(=O)N([C@H](C)CO)C[C@@H](C)[C@H](CN(C)S(=O)(=O)c1cn(C)cn1)O2	none (no result: EBV LMP1 NFkB, MITF TRPM1 inh, Shn3 3UTR inh)
CC(=NNC(=S)N1CCCCC1)c1ccccn1	EBV LMP1 NFkB 57, Shn3 3UTR inh inconclusive (no result: MITF TRPM1 inh)
